Assay results reported in PubChem BioAssay AID1159606 (Sanford-Burnham Center for Chemical Genomics, 2016).
The whole screen tested about 360,000 compounds, of which about 7,300 (2%) were called active. For the sample, actives were picked, then their nearest neighbours and some compounds at random. Unmarked numbers belong to inactive results. Rule as the data show it: active = inhibition above about 50%; inactive = the rest.

Assay: inhibitors of TWEAK-Fn14 signaling, primary screen, luciferase reporter cells, uHTS (AID 1159606)
Details: TWEAK-stimulated Fn14 reporter cells, luciferase luminescence, 8 h; at 10 µM; stronger effect = higher value
`C=CCN(C(=O)Nc1ccc2c(c1)nc(C)n2C)c1ccccc1` gave an inhibition of -7.06%. `Clc1ccc(Cn2ncc3c(NCc4cccnc4)ncnc32)cc1` gave an inhibition of 31.4%. `COc1ccc(CNC(=O)CN2C(=O)c3ccccc3S2(=O)=O)cc1` gave an inhibition of 8.55%. With `Cc1ccc(-c2nc3c(C)cc(Br)cn3c2Cc2ccccc2)cc1` the inhibition was 13.1%. `Cc1ccc(C(=O)CN2C(=O)NC3(CCc4ccccc43)C2=O)c(C)c1` (stereo not drawn) showed an inhibition of -25.2%. With `COc1ccc(CCNC(=S)NC(=O)/C=C/c2ccc(C)cc2)cc1OC` the inhibition was -15.4%. `Cc1ccc(NC(=O)NC(=O)c2ccccc2)cc1F` showed an inhibition of -37.5%. For `CC(=O)Nc1ccc(S(=O)(=O)Nc2ccc(N3CCCCC3)cc2)cc1`, the inhibition was 84.7% (active). In the case of `OCCC1CN(Cc2ccc(Oc3ncccn3)cc2)CCN1CCc1ccccc1` (stereo not drawn), the inhibition is reported as 75.5% (active). With `Cn1c(N)c(C(=O)COC(=O)c2ccccc2NCc2ccco2)c(=O)n(C)c1=O` the inhibition was 22.6%. For `CCCCN1C(=O)C(CC(=O)NCc2cccs2)CC(C(=O)N2CCCCCC2)=C1C` (stereo not drawn), the inhibition was -6.58%. Compound `Cc1ccc2c(c1)N(CCCC(=O)NCc1cccnc1)C(=O)CO2` has an inhibition of 7%. For `O=C1NC[C@@H](CCCCN2CCN(CCc3ccc(O)cc3)C(=O)C2=O)N(CC2CCCCC2)C1=O`, the inhibition was 10.2%. `Cc1cc(-c2n[nH]c(=S)n2-c2ccc(C)c(C)c2)no1` gave an inhibition of 4.62%. In the case of `CCOc1cc(/C=C(/C#N)c2ccc(Cl)cc2)cc(Cl)c1OCC(=O)O`, the inhibition is reported as 83.5% (active). For `O=C(/C=C\c1cn(-c2ccccc2)nc1-c1cccs1)N1CCOCC1`, the inhibition was 98.4% (active). For `CC(C)Oc1ccc(Cc2n[nH]c(=S)n2Cc2ccccc2)cc1Cl`, the inhibition was 92.2% (active). Compound `O=C(NNS(=O)(=O)c1ccccc1)c1cnn(-c2ccc(Cl)cc2)c1C(F)(F)F` has an inhibition of 4.65%. With `O=C(Nc1nc2ccccc2s1)c1ccc2c(c1)OCO2` the inhibition was 83.7% (active). With `CCOC(=O)/C(=C\c1ccc([N+](=O)[O-])cc1)C(=O)c1cc(C(C)=O)c(Nc2ccccc2)s1` the inhibition was 104% (active). For `CC(=O)N1CCN(CC(C)(C)NS(=O)(=O)c2ccc(C)cc2)CC1`, the inhibition was 14%. For `CC(CO)NCC12CC3CC(CC(C3)C1)C2` (stereo not drawn), the inhibition was 13.3%. For `CCCc1nc(NCc2ccc3c(c2)OCO3)c2nnn(Cc3ccccc3Cl)c2n1`, the inhibition was -10.6%. With `C[C@H](CO)N1C[C@H](C)[C@H](CN(C)C(=O)Nc2ccc(C(F)(F)F)cc2)Oc2c(NC(=O)c3ccncc3)cccc2C1=O` the inhibition was 7.86%. Compound `O=C(Cc1ccc(Cl)cc1)NC1CCS(=O)(=O)C1` (stereo not drawn) has an inhibition of -0.04%. In the case of `CCc1cccc(C)c1N(C(=O)Cn1c(CO)nc2ccccc21)C(C)COC` (stereo not drawn), the inhibition is reported as -17.5%. `Clc1ccc(-c2nnc(SCc3nc4ccccc4s3)o2)cc1` gave an inhibition of -3.77%. For `COc1ccc(C(O)c2nc(-c3ccc(OC)nc3)cs2)cc1` (stereo not drawn), the inhibition was -2.94%. `Cc1ccccc1NC(=S)NC(=O)Cc1ccc(Cl)cc1` showed an inhibition of 9.93%. With `C/C(=N/OC(=O)c1cccc(C(F)(F)F)c1)c1cnccn1` the inhibition was -1.14%. `Cc1ccc2cc(C)c(N3CCN(c4ccc(F)cc4)CC3)nc2c1` gave an inhibition of 8.39%. In the case of `CN(/C(=N/S(=O)(=O)c1cccs1)c1ccccc1)c1ccc(O)cc1`, the inhibition is reported as 7.69%. `COc1cccc(-c2nc3nc(C)cc(C)n3c2NC2CCCCC2)c1` showed an inhibition of -20.7%. `CN(C)Cc1ccc(F)cc1Sc1cc(Cl)ccc1Cl` gave an inhibition of 5.28%. Work on `O=C(NCc1cccnc1)c1cc(C2CCCN(C(=O)C3CCCCC3)C2)on1` (stereo not drawn) yielded an inhibition of -5.87%. In the case of `Cc1cccc(C)c1NC(=O)CCS(=O)(=O)c1cccc2nsnc12`, the inhibition is reported as -23.2%. For `Cc1cc(C)n2nc(C(=O)Nc3cccc(S(=O)(=O)N4CCOCC4)c3)nc2n1`, the inhibition was -5.76%. With `Cc1ccccc1S(=O)(=O)NC(=O)C1(C)CCN1C(=O)C1(c2ccccc2)CCCC1` (stereo not drawn) the inhibition was 0.78%. Work on `O=C(/C=C/NCc1ccc(F)cc1)c1ccccc1` yielded an inhibition of -22.1%. Work on `C[C@H]1[C@H]2c3nc4ccccc4n3C[C@H]1ON2C1CCCCC1` yielded an inhibition of -8.66%. `COc1ccc(S(=O)(=O)N2C[C@H]3CON(C)[C@H]3C[C@H]2c2cccc(Br)c2)cc1` gave an inhibition of -6.92%. In the case of `O=C(OC12CC3CC(CC(C3)C1)C2)c1ccc(NCc2cc(O)ccc2O)cc1`, the inhibition is reported as 106% (active). Work on `O=C(c1c(Cl)cccc1Cl)N1CCN(c2cccc3[nH]ccc23)CC1` yielded an inhibition of -30.3%. With `CCOc1ccc(NC(=O)CN(C)C(=O)CSc2ccccc2)cc1OCC` the inhibition was 2.8%. With `Cc1ccc(C(=O)O/N=C(\N)c2ccccn2)cc1Cl` the inhibition was 92.3% (active). Compound `COC(=O)c1cc(=O)n(-c2c(Cl)cc(C(F)(F)F)cc2Cl)[nH]1` has an inhibition of 7.88%. `COCc1ccc(C(=O)NC2CC(C)(C)Cc3c2cnn3-c2ccc(C)cc2)o1` (stereo not drawn) gave an inhibition of 3.46%. With `CCS(=O)(=O)c1ccc2c(c1)N(S(=O)(=O)c1ccccc1)CC(C(=O)O)O2` (stereo not drawn) the inhibition was -19.1%. With `Cc1ccc2cc3cc(C(=O)N4CCCCCC4)oc3nc2c1` the inhibition was 50.1% (active). `CC(=O)c1cccc(NC(=O)C2CCN(C(=O)c3ccccc3Cl)CC2)c1` gave an inhibition of -5.45%. In the case of `COc1nc(OC)nc(N(C)CCO)n1`, the inhibition is reported as 5.06%. For `O=C(NC1CCCCC1)n1c(=O)oc2cc(S(=O)(=O)N3CCCCC3)ccc21`, the inhibition was -2.85%. With `S=c1[nH]nc(/C=C/c2ccccc2)o1` the inhibition was 9.4%. For `COC(=O)c1ccc2c(c1)S(=O)(=O)NC2C` (stereo not drawn), the inhibition was -6.18%. For `O=C(NCCOc1ccccc1)c1ccccc1`, the inhibition was 54.9% (active). With `CCOC(=O)C(=O)C1C(=O)Nc2ccccc21` (stereo not drawn) the inhibition was 6.46%. Work on `Cc1nnc(SC(C(=O)Nc2cc(Cl)cc(Cl)c2)c2ccccc2)[nH]c1=O` (stereo not drawn) yielded an inhibition of -1.44%. For `CC(=O)OCC(C)n1c(=O)c2ccccc2n1C(C)=O` (stereo not drawn), the inhibition was 2.6%.
